# PubChem BioAssay
# The source made the active and inactive calls.
# Legend:
# [1] = test system: PRMT1 (protein arginine N-methyltransferase 1); assay: small molecules binding arginine methyltransferase PRMT1 – biochemical, small-molecule microarray, 635 nm fluorescence, primary screen (AID 1088); conditions: higher = more signal;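 further: binding of Prmt1 protein to compounds spotted on small-molecule microarray slides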
# [2] = growth effects on S. cerevisiae YJM789 – YJM789 clinical isolate, OD600, 24 h, basal, primary screen (AID 1089); conditions: higher = more signal, called active from +8 up or from −8 down;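 further: growth of clinical yeast isolate S. cerevisiae YJM 789 seeded 1000 cells per well; test concentration not given here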
# [3] = S. pombe growth modifiers, basal conditions – strain 972, OD600, 24 h, no modulator, primary screen (AID 1090);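 further: basal condition with compound alone and no growth modifier present; test concentration not given here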; conditions: S. pombe 972 growth, higher = more signal, called active from +8 up or from −8 down
# [4] = budding yeast growth modifiers under rapamycin – strain BY4716, OD600, 96 h, primary screen (AID 1091); further: test concentration not given here; conditions: S. cerevisiae BY4716 + rapamycin, higher = more signal, called active from +8 up or from −8 down
# [5] = biological target: Torsin-1A-interacting protein 2 (Homo sapiens) (UniProt Q8NFQ8); assay: small molecules binding lysate-expressed LULL1 – cell lysate, human LULL1 lysate, 635/667 nm fluorescence, primary screen (AID 1092); conditions: small-molecule microarray, hLULL1 lysate binding, 635 nm fluorescence; higher = more signal;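 further: probe is lysate of COS7 cells overexpressing human LULL1; score merges per-feature 667 nm fluorescence with signal-to-noise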
# Sequence of Torsin-1A-interacting protein 2 (Homo sapiens) (Q8NFQ8 whole entry, looked up): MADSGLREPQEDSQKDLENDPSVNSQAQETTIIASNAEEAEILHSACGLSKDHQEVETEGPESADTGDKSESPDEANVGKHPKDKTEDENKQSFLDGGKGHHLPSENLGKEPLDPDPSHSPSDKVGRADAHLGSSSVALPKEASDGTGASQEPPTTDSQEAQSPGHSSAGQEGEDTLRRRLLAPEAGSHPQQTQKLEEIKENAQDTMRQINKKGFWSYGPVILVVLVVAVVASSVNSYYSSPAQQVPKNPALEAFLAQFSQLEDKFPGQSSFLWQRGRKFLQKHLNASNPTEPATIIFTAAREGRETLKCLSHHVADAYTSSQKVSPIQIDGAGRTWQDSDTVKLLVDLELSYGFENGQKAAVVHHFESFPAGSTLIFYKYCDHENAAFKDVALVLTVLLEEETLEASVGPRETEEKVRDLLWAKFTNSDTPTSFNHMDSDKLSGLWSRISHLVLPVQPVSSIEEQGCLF
# [6] = optical density change of DRC41 E. coli – strain DRC41, OD650, 24 h, E. coli filamentation project, primary screen (AID 1093);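 further: MC1000 strain lacking acrAB efflux and sulA so SOS filamentation is blocked; test concentration not given here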; conditions: E. coli DRC41 growth, higher = more signal, called active from +8 up or from −8 down
# [7] = probe aLefty2 binding to arrayed compounds – biochemical, biotinylated probe, 635/667 nm fluorescence, primary screen (AID 1094); conditions: small-molecule microarray, higher = more signal;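 further: score merges spot fluorescence near 667 nm with spot signal-to-noise ratio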
# [8] = test system: Noggin (protein binding on small-molecule microarray); assay: small molecules binding Noggin protein – biochemical, 635/667 nm fluorescence, primary screen (AID 1095); conditions: 635 nm fluorescence, higher = more signal;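 further: score merges 667 nm feature fluorescence with signal to noise over triplicate slides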
# [9] = biological target: Neurogenic locus notch homolog protein 3 (Homo sapiens) (UniProt Q9UM47); assay: small molecules binding NOTCH3 protein – biochemical, 635/667 nm fluorescence, primary screen (AID 1096); conditions: small-molecule microarray, 635 nm fluorescence, higher = more signal
# Sequence of Neurogenic locus notch homolog protein 3 (Homo sapiens) (Q9UM47 whole entry, looked up): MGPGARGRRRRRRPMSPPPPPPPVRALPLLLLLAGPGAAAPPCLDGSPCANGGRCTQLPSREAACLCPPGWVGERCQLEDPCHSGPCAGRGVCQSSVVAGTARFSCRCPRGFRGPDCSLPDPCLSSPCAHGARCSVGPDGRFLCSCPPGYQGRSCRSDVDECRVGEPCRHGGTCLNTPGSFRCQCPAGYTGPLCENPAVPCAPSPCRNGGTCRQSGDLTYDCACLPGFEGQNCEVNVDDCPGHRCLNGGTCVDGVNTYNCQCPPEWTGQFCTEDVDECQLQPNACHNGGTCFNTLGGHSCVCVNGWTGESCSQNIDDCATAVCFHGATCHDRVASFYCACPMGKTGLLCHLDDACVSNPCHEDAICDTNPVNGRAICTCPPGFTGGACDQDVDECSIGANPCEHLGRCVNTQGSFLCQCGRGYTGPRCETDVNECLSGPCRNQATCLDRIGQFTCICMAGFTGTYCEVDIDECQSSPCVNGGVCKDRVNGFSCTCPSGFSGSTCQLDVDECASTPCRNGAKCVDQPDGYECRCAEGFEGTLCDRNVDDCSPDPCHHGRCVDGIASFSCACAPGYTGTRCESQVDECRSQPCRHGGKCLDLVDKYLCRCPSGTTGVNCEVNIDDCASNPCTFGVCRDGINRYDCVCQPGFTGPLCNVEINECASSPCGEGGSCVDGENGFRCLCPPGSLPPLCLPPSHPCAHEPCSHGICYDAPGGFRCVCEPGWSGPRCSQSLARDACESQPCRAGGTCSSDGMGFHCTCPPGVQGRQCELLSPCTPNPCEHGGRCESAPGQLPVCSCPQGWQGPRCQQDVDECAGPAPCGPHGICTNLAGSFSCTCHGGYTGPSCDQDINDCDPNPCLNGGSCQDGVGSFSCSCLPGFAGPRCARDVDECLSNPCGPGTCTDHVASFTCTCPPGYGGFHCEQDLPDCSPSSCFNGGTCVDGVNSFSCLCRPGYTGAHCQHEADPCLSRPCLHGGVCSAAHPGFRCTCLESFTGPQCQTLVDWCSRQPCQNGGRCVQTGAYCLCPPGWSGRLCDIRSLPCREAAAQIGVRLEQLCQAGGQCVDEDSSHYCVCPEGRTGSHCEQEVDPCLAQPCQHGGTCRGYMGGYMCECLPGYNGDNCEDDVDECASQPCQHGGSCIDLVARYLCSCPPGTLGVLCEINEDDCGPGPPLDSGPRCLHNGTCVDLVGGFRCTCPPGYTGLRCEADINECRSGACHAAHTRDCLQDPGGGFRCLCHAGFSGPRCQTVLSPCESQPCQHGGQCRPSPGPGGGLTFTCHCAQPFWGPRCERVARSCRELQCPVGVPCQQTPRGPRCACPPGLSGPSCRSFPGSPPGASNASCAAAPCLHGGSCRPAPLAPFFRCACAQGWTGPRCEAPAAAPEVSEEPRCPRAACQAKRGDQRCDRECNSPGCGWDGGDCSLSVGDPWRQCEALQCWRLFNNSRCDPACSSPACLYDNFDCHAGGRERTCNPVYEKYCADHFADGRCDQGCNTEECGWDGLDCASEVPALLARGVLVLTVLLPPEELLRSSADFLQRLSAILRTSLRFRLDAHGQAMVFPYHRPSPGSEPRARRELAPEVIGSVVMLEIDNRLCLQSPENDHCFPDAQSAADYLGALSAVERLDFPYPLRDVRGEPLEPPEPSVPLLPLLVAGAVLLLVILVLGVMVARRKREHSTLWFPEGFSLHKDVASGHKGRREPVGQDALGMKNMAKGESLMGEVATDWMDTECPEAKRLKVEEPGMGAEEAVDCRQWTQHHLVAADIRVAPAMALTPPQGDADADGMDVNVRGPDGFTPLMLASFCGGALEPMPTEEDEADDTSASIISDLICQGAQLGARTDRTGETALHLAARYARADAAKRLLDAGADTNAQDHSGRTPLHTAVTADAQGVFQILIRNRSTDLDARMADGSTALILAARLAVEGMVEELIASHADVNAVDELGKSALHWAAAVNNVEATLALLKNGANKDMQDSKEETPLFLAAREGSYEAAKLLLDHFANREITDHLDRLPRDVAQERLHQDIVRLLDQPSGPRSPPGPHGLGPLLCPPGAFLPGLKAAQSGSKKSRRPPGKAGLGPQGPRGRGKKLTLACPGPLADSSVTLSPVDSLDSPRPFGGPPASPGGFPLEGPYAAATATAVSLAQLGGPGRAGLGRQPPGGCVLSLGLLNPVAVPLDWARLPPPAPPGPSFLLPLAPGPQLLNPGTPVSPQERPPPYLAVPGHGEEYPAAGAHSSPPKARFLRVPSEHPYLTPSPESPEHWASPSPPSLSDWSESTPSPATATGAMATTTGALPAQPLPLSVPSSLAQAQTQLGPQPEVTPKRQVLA
# [10] = probe aEGFR binding to arrayed compounds – biochemical, biotinylated probe, 635/667 nm fluorescence, primary screen (AID 1097); conditions: small-molecule microarray, higher = more signal;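 further: probe is a biotinylated anti-EGFR antibody binding compounds printed on slides; score combines fluorescence near 667 nm and signal to noise of each spot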
# [11] = test system: Plasmodium falciparum Sir2 (PF13_0152, Sir2A); assay: Plasmodium falciparum Sir2A binding compounds – biochemical, small-molecule microarray, 635 nm fluorescence, primary screen (AID 1098); conditions: fluorescence 635 nm, higher = more signal;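 further: score merges spot fluorescence intensity with its signal-to-noise ratio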
# [12] = probe aDKK1 binding to arrayed compounds – biochemical, biotinylated probe, 635/667 nm fluorescence, primary screen (AID 1099); conditions: small-molecule microarray, higher = more signal;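 further: score merges 667nm spot fluorescence with signal to noise across triplicate slides; reference of the scale not given here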
# [13] = probe aCHRDL2 binding to arrayed compounds – biochemical, biotinylated probe, 635/667 nm fluorescence, primary screen (AID 1100); conditions: small-molecule microarray, higher = more signal
# [14] = change in splice reporter luminescence, either direction, cell-based, HEK293, spliceosome inhibition project, primary screen (AID 1101); conditions: HEK293 splicing luciferase reporter, 24 h, higher = more signal, called active from +8 up or from −8 down;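 further: HEK293 cells carrying a splicing-competent luciferase reporter gene; test concentration not given here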
# [15] = biological target: Fibroblast growth factor 10 (Homo sapiens) (UniProt O15520); assay: compounds binding fibroblast growth factor 10 – biochemical, small-molecule microarray, 635 nm fluorescence, primary screen (AID 1102); conditions: FGF10 binding, fluorescence 635 nm, higher = more signal
# Sequence of Fibroblast growth factor 10 (Homo sapiens) (O15520 whole entry, looked up): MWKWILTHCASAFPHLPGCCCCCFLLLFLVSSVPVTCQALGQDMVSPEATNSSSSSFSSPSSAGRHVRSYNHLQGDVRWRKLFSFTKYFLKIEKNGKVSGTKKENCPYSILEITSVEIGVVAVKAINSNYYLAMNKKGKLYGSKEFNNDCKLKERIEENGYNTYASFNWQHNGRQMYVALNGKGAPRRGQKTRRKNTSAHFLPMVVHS
# [16] = test system: glycogen synthase kinase-3 (GSK3A per assay name; protocol says GSK3B); assay: compounds binding glycogen synthase kinase-3 – biochemical, small-molecule microarray, 635 nm fluorescence, GSK3A, primary screen (AID 1103); conditions: fluorescence 635 nm, higher = more signal; further: the record names both GSK3A and GSK3B
# [17] = biological target: Epidermal growth factor receptor (Homo sapiens) (UniProt P00533); assay: compounds binding epidermal growth factor receptor – biochemical, small-molecule microarray, 635 nm fluorescence, primary screen (AID 1104); conditions: EGFR binding, higher = more signal;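 further: score merges 667 nm emission intensity with spot signal to noise over triplicate slides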
# Sequence of Epidermal growth factor receptor (Homo sapiens) (P00533 whole entry, looked up): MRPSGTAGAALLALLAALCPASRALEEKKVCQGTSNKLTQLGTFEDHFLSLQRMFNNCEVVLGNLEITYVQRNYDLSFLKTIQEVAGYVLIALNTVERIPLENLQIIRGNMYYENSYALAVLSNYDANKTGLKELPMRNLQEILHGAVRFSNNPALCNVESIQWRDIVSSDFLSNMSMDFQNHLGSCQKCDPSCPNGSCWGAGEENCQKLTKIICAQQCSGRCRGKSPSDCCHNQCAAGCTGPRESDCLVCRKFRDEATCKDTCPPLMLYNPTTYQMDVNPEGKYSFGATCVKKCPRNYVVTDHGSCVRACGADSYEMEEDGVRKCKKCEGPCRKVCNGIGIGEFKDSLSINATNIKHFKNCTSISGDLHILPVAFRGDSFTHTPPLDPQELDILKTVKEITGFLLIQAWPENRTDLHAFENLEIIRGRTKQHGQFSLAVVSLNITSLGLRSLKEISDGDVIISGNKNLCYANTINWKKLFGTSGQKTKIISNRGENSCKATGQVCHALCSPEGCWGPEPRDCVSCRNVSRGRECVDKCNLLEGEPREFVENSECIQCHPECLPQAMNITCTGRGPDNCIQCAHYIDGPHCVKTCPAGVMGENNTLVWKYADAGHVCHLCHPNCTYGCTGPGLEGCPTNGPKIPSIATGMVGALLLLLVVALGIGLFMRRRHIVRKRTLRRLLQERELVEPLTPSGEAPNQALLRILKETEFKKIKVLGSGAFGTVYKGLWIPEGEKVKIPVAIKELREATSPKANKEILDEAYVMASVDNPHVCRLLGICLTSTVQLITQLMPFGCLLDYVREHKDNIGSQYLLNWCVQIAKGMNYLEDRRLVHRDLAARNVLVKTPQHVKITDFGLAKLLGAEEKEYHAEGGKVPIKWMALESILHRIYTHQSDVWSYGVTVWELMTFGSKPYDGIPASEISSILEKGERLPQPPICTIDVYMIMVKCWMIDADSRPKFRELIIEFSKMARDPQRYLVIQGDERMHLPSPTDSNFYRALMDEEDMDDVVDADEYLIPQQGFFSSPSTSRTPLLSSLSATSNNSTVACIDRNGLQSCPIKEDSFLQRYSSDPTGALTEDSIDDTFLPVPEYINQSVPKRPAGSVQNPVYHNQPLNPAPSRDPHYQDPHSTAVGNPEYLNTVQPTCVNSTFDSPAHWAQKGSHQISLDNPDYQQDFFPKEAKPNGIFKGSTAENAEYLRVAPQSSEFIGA
# [18] = biological target: Follistatin-related protein 3 (Homo sapiens) (UniProt O95633); assay: compounds binding follistatin-related protein 3 – biochemical, small-molecule microarray, 635 nm fluorescence, primary screen (AID 1105); conditions: FSTL3 binding, higher = more signal;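 further: score merges emission near 667 nm and signal to noise per printed spot across three slides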
# Sequence of Follistatin-related protein 3 (Homo sapiens) (O95633 whole entry, looked up): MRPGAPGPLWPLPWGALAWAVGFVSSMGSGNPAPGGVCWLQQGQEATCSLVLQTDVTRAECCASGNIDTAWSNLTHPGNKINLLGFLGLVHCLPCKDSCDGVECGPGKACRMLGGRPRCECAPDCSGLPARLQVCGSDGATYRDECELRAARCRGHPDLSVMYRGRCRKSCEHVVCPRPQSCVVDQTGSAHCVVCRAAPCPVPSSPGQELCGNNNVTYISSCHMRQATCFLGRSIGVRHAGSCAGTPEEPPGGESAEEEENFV
# [19] = biological target: Dickkopf-related protein 1 (Homo sapiens) (UniProt O94907); assay: small molecules binding DKK1 protein – biochemical, small-molecule microarray, 635 nm fluorescence scan, primary screen (AID 1106); conditions: higher = more signal;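 further: score merges emission near 667 nm with signal to noise over three replicate slides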
# Sequence of Dickkopf-related protein 1 (Homo sapiens) (O94907 whole entry, looked up): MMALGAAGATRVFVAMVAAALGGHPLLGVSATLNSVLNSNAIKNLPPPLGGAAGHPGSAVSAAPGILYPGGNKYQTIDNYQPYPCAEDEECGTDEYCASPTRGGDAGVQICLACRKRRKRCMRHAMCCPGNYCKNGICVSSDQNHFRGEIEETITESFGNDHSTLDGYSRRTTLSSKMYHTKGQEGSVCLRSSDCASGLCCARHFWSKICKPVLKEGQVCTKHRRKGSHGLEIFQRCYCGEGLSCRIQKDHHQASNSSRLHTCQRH
# [20] = test system: Inhibin beta A chain (activin A); assay: small molecules binding activin A – biochemical, small-molecule microarray, 635 nm fluorescence scan, primary screen (AID 1107); conditions: INHBA, higher = more signal;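 further: mouse activin A protein probed at 4.33 µg/mL on printed slides; score merges bound-protein fluorescence near 667 nm with spot signal-to-noise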
SMILES,composite z-score [1],z-score [2],z-score [3],z-score [4],composite z-score [5],z-score [6],composite z-score [7],composite z-score [8],composite z-score [9],composite z-score [10],composite z-score [11],composite z-score [12],composite z-score [13],z-score [14],composite z-score [15],composite z-score [16],composite z-score [17],composite z-score [18],composite z-score [19],composite z-score [20]
COCCCNC(=O)[C@@]1(Sc2ccc(C)cc2)CC(=O)N(Cc2ccccc2C(F)(F)F)[C@@H]1c1ccc(CO)cc1I,0.242,-0.394 (inactive),-1.05 (inactive),0.461 (inactive),1.08,0.217 (inactive),0.0245,-2.51,-1.4,-0.203,0.284,0.583,1.07,-0.411 (inactive),-1.02,-0.981,-1.44,-1.73,-0.831,1.02
COC(=O)[C@@]1(Cc2ccc(F)cc2)[C@H]2c3cc(C(=O)N(C)C)n(C)c3C[C@H]2CN1C(=O)c1ccccc1,-0.97,0.0108 (inactive),0.476 (inactive),0.08 (inactive),2.54,-0.339 (inactive),0.519,-0.608,0.381,0.383,0.0911,0.903,0.885,-0.84 (inactive),0.414,-0.489,-0.286,-0.125,-0.615,0.468
COC(=O)[C@@]1(Cc2ccc(OC)cc2)[C@H]2c3cc(C(=O)N4CCCC4)n(Cc4c(CO)[nH]cc(C)c4=O)c3C[C@H]2CN1C(=O)c1ccccc1,0.413,-1.56 (inactive),0.801 (inactive),0.147 (inactive),3.35,-0.391 (inactive),0.601,-0.243,0.381,-0.0728,0.488,2.01,1.13,-1.14 (inactive),0.404,0.237,-0.0221,0.158,-0.59,1.02
CN1C(=O)C2C(C3CC3)C=C3CN(Cc4cccc(Cl)c4)[C@@H]([C@@H](O)Cc4ccccc4)C3C2C1=O (stereo not given in full),1.57,0.347 (inactive),-1.87 (inactive),-0.539 (inactive),2.94,1.71 (inactive),-0.126,1.23,1.15,-0.0679,1.11,-0.217,-0.534,-1.32 (inactive),0.939,1.13,0.621,0.961,0.396,-0.262
CC(C)C(=C=CC[C@H](O)c1ccccc1OCCO)C[C@H](O)c1cc(Cl)cc(Cl)c1O,1.55,-0.088 (inactive),-2.34 (inactive),-0.16 (inactive),2.71,-0.0708 (inactive),-0.226,0.811,1.03,0.0284,1.25,-0.0965,-0.13,-0.605 (inactive),1.11,0.579,-0.172,0.588,-0.0053,0.149
